Assay outcomes (PubChem BioAssay)
This is a sample that favours compounds with a hit; in the whole collection about 8.3% have one here.
Giardia FBPA inh: inhibitors of Giardia lamblia fructose-1,6-bisphosphate aldolase; purified Giardia FBPA; 290,000 tested, 0.71% active; AID 2451; Potency, µM (doses to about 59.6 µM), hits mostly inhibitors; also: nearly all actives have a fitted effect of over 55% in size
Target sequence (A8B2U2 whole entry, looked up): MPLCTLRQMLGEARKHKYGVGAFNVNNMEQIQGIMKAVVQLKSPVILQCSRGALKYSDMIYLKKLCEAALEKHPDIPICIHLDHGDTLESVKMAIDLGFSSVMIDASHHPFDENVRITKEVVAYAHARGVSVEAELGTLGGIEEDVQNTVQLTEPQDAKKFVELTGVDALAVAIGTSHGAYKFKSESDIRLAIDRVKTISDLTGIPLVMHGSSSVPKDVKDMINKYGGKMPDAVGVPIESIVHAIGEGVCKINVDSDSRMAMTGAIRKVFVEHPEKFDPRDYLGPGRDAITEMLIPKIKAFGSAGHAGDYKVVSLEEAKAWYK
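Giardia FBPA (40 nM reagent) was preincubated 10 min at RT with compound (up to 57.5 uM final), then substrate plus GAPDH/TPI/NAD/arsenate coupling system with diaphorase/resazurin was added; resorufin fluorescence (525/598 nm) was read after 20 min.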
Lassa entry inh: inhibitors of Lassa virus binding or cell entry; 300,000 tested, 1.2% active; Lassa virus pseudotype entry inhibition, cell reporter; Potency, µM (top dose mostly 37.9 µM), actives largely listed as inhibitors; calls by dose curve; tested in HEK293 cells; also: nearly all actives have a fitted effect of over 50% in size
MARV entry inh: Marburg virus entry inhibition; AID 540276; Potency, µM (doses to about 37.8 µM), most hits filed as inhibitors; 300,000 tested, 1.8% active; Marburg virus pseudotyped entry inhibition, cell reporter; calls by dose curve; tested in HEK293 cells
HCMV antiviral: human cytomegalovirus inhibition. HFF cells, HCMV-luciferase reporter, 72 h; active compounds read low. activity change, negative = inhibition, % at 57.5 µM. 410,000 tested, 4.5% active; in the data active = activity change below about -60%; inconclusive = no clear call, values can overlap the other calls; inactive = above about -39%
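Two-dose cell screen: HFF monolayers treated with compounds and infected with luciferase-expressing HCMV at 1 PFU/cell, 72 h at 37C, then lysed for luciferase measurement.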
HCV inhibitor: HCV inhibition; Huh7.5.1 HCVcc-Cre infection, luciferase reporter, 44 h; Potency, µM (top dose mostly 41.8 µM), most hits filed as inhibitors; 340,000 tested, 3.4% active
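Compounds are dispensed onto cells plated 4 h earlier at 1,000 per well, with HCVcc-Cre virus (about 0.5 moi) added next. Following 44 h of culture, luminescent signal is measured for 15 sec after 15 min with substrate at room temperature.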
FMDV antiviral: antivirals against foot and mouth disease virus | FMDV antiviral cell-based qHTS | Potency, µM (doses to about 57.9 µM), actives largely listed as inhibitors | 410,000 tested, 1.2% active; calls by dose curve; tested in HEK293T cells; also: read-out not given here; nearly all actives have a fitted effect of over 45% in size
Hits are given with their value; . = inactive; ? = inconclusive; / = not tested or not shown; ! = not confirmed by another sample; [ ] = dose if it differs, or a comment. Unless noted, calls follow the shape of the dose curve; as a rule, active = well fitted curve in the direction sought with a large enough effect; inconclusive = small, poorly fitted or top-dose-only effect, or another doubt; inactive = no such curve, though single readings can be large; an effect the other way counts as inactive or inconclusive.

SMILES | Giardia FBPA inh | Lassa entry inh | MARV entry inh | HCMV antiviral | HCV inhibitor | FMDV antiviral
COc1cccc2c1C(=O)C=C(C)C2=O | ? | 11.2µM | 11.2µM | . | ? | ?
Cc1ccc(N2C(=O)c3ccccc3NC2(C(=O)O)c2ccccc2)cc1Cl (centres undefined) | . | / | / | -98 | . | .
NCCC[C@@H](CC(=O)N[C@@H]1CCNC[C@H]1C(=O)N[C@H](CC(=O)N[C@@H](CCC(=O)O)CC(=O)O)Cc1c[nH]c2ccccc12)NC(=O)C[C@H](Cc1c[nH]c2ccccc12)NC(=O)[C@@H]1CNCC[C@H]1N | . | / | / | / | / | /
COc1cccc(C2CC(=O)N(c3ccc(F)cc3)C3=C2C(=O)OC3)c1OC (centres undefined) | / | . | . | . | / | .
COc1cccc([C@@H]2Oc3ccc(Br)cc3C[C@H]2OC(=O)NCCc2ccc(OC)c(OC)c2)c1 | . | / | / | / | / | /
COC(=O)c1ccc(C(NC(=O)OCc2ccccc2)/C(=C/[C@@H](C)C(=O)NCc2nc3ccccc3s2)c2cccnc2)cc1 (some centres undefined) | . | / | / | / | / | /
CC1CC(C)CN(CC(O)COCCOc2ccc(Br)cc2)C1 (centres undefined) | . | ? | 13µM | . | ? | .
Cc1cc2oc(C(=O)Nc3ccc(S(=O)(=O)Nc4onc(C)c4C)cc3)cc(=O)c2cc1C | / | . | ? | . | / | .
CCS(=O)(=O)c1nc2ccccc2n1Cc1ccccc1Cl | . | / | / | -67 | ? | .
COC(=O)c1cccc(C23CC4(C2)[C@H](CN(Cc2ccc(C(F)(F)F)cc2)[C@@H]4c2ccccc2)C3c2ccc(C(F)(F)F)cc2)c1 (some centres undefined) | . | / | / | -94 | .[8.37 µM] | .
CO[C@H]1COC(=O)[C@H]2CCCN2C(=O)C/C=C\[C@@H](C)[C@H](OC)COC(=O)[C@@H](OCc2ccccc2)/C=C\[C@@H]1C | .[12.9 µM] | / | / | / | / | /
CC(C)(C)S(=O)(=O)N1Cc2cc(CO)ccc2[C@H]1CCO | / | / | / | . | / | /
Clc1ccc2c(NCc3ccccn3)ccnc2c1 | . | / | / | -72 | ? | ?
CCN(CC)c1ccc2c(C)c(-c3ccc(N)cc3)c(=O)oc2c1 | . | 10µM | ? | ? | 8.9µM | .
COc1ccc2c3c1OC1C(=O)CC[C@@]4(O)[C@@H](C2)N(C)CC[C@]314 (some centres undefined) | / | / | / | -80 | ? | ?
CCOC(=O)c1sc(NC(=O)c2cc(-c3ccc(C)cc3)nc3ccccc23)c(C#N)c1C | . | . | . | -103 | . | ?
Cc1ccc(-c2onc(C)c2C)cc1S(=O)(=O)N1CCc2ccccc21 | / | . | / | ? | / | ?
COc1ccc(Cl)cc1N1C(=O)CN(Cc2cc(OC)c(OC)c(OC)c2)C1=S | . | / | / | . | 15.8µM | .
COc1cc([N+](=O)[O-])ccc1NC(=O)CC1SC(=Nc2ccc(F)cc2)N(CCC2=CCCCC2)C1=O (centres undefined) | . | 3.16µM | ? | -98.7 | ? | ?
COC(=O)[C@H](Cc1ccccc1)NC(=O)O[C@@H]1Cc2cc(OC)ccc2O[C@H]1c1cccc(OC)c1 | . | / | / | / | / | /
COc1ccc(C(C(=O)NC(C)(C)C)n2c(-c3ccc(=O)[nH]c3)nc3ccccc32)cc1 (centres undefined) | / | / | / | -86 | / | .
O=C(Nc1ccc(Cl)cc1)c1ccc(-n2cnnc2)cc1 | / | . | / | . | / | .
CCCCNS(=O)(=O)c1ccc(NC(=O)Cc2ccc(OC)cc2)cc1 | . | . | ? | -67.0 | ? | .
CCc1cc(-c2n[nH]c(C)c2-c2nc3ccccc3n2C)c(O)cc1O | ? | ? | ? | -71.4 | ? | ?
CC1CCN(c2ccccc2NC(=O)c2ccc(C#N)cc2F)CC1 | . | . | . | . | 10µM | .
SMILES | Giardia FBPA inh | Lassa entry inh | MARV entry inh | HCMV antiviral | HCV inhibitor | FMDV antiviral
O=C(NCCc1c[nH]c2ccccc12)c1ccccc1 | . | ? | . | . | . | .
COc1ccc(CN(C)C(=O)c2ccc(OCC(=O)Nc3cccc(C(F)(F)F)c3)c(OC)c2)cc1 | / | / | / | -61.9 | / | ?
Cc1sc2ncnc(N3CCCCC3)c2c1C | . | . | . | ? | ? | ?
CCCN(N=Nc1cccc([N+](=O)[O-])c1)c1cccc([N+](=O)[O-])c1 | . | . | ? | . | 1.1µM | /
O=c1c(O)c(-c2ccc(O[C@@H]3O[C@H](CO)[C@@H](O)[C@H](O)[C@H]3O)c(O)c2)oc2cc(O)cc(O)c12 | . | / | / | / | / | /
O=C(NC1CCCCC1)c1ccc(-c2cccc([N+](=O)[O-])c2)o1 | ? | / | / | -69 | ? | .
Cc1ccc2c(c1)-c1ncc(C(=O)c3cc(Br)ccc3O)cc1CO2 | . | . | . | -90! | / | .
CCCOC(=O)Cn1c(=O)c2cc3c(=O)n(CC(=O)OCCC)c(=O)c3cc2c1=O | . | . | . | -72 | . | .
Cc1cc(C(=O)CSc2nnc(-c3ccccc3)n2-c2ccccc2)c(C)n1-c1ncn[nH]1 | . | . | . | . | . | .
Cc1ccc(S(=O)(=O)N2CCN(C(=O)CCN3C(=O)c4ccccc4C3=O)CC2)cc1C | . | . | ? | -62 | . | .
Nc1c(C(=O)OCC2CCCO2)c2nc3ccccc3nc2n1-c1ccc2c(c1)OCCO2 (centres undefined) | ? | . | . | -66 | ? | .
O=C(N/N=C/c1cccnc1)c1cccc(Br)c1 | . | / | / | . | . | .
Cc1ccc(C)c(NC(=O)CN(C)C(=O)c2cccc(S(=O)(=O)N3CCN(Cc4ccccc4)CC3)c2)c1 | / | ? | ? | ? | 5.6µM | 14µM
COc1cccc(CNC(=O)c2c(C)oc3ncnc(N4CCOCC4)c23)c1 | / | ? | / | . | / | .
N#Cc1c(Cl)nsc1NC(=O)c1ccccc1 | . | / | / | -100 | 14µM | .
CCCCNc1c(-c2cccc(-c3ccc(OC)cc3)c2)nc2ccc(C)cn12 | / | / | / | . | ? | 28.2µM
CCOC(=O)c1cnc2c(OC)cccc2c1N1CCN(c2ccccn2)CC1 | . | ? | 11µM | -69 | ? | 32µM
O=C(CCC(=O)N1CCN(c2ccc(O)cc2)CC1)c1cccs1 | . | / | / | ? | . | .
Clc1ccc(/C=N/Nc2nnc(Cl)c3ccccc23)cc1 | . | ? | . | . | . | /
COc1ccc(-c2cnc3c(NC=O)cc(-c4ccc(N(C)C)cc4)cn23)cc1OC | / | / | / | . | / | /
CCOC(=O)CCc1c(C)nc2c(c(C)nn2-c2ccccc2)c1C | . | / | / | ? | . | .
OC1(c2cccnc2)CCN(Cc2ccc3c(c2)CN(Cc2ccc(F)c(F)c2)CCO3)CC1 | / | / | / | / | / | .
Cc1cc(NC(=O)CCc2ccc(-c3ccccc3)o2)no1 | . | ? | ? | -101.8 | . | .
O=C(C1=C(O)C(=O)N(c2ncccn2)[C@@H]1c1cccc(Cl)c1)c1ccco1 | / | / | . | / | / | /
Cc1cc(C)nc(-n2nc(C)c(Br)c2Nc2ccc(Br)cc2)n1 | . | . | . | . | . | .
CC(=O)NC(=S)NNC(=O)CCc1ccccc1 | . | / | / | . | . | .
CC(=O)Nc1ccc(NC(=O)Cn2c(=O)n(-c3ccccc3)c(=O)c3oc4ccccc4c32)cc1 | . | . | ? | . | . | .
COc1cc(CCCN2C(=S)NC[C@@H]2c2ccccc2)cc(OC)c1OC | . | / | / | -99.4 | ? | .
